# Measurements: PubChem BioAssay AID493240 (Broad Institute, 2011)
# Out of some 1,300 compounds screened, about 270 (21%) were called active. A selection follows. Results with a measured potency or affinity are listed apart. A number with no mark means an inactive call. How the calls were made is not given here.
# Experiment: SK-MEL-5 parental cell viability loss, dose response, orthogonal assay for MITF inhibitor project, CellTiter-Glo, cherry-picked, set 3 (AID 493240)
# Conditions: SK-MEL-5 viability, ATP luminescence (CellTiter-Glo), 24 h; series mostly up to 35 µM; activity change, negative = viability loss: at the top concentration
row,Structure (SMILES),"activity change, negative = viability loss"
1,O=C(/C=C/c1ccc([N+](=O)[O-])s1)N1CCCCC1,-26.5%
2,O=C(Nc1ccc(Cl)cc1)N1CC=CCC1,-1.58%
3,NC(=O)c1c(NC(=O)c2cccnc2)sc2c1CCCCC2,-3.25%
4,O=C(N/N=C/c1cc([N+](=O)[O-])ccc1N1CCNCC1)c1ccc([N+](=O)[O-])cc1,-29.8%
5,OCC1CCCC(n2cnc3c(=S)nc[nH]c32)O1 (stereo not drawn),-4.77%
6,CN(C)CCNC(=O)COc1ccc(C23CC4CC(CC(C4)C2)C3)cc1,-36.2%
7,O=C(CSc1ccc(Cl)cc1)NC1CCCC1,-14%
8,N#CC1=C(c2ccccc2)/C(=C/c2ccccc2)OC1=O,-34.2%
9,Cc1cc(C=C2C(=O)c3ccccc3C2=O)c(C)n1-c1ccccc1,-6.83%
10,Cc1ccccc1-n1ncc2c([N+](=O)[O-])cc([N+](=O)[O-])cc21,-17.4%
11,Cc1cc2oc(=O)cc(C)c2cc1NC(=O)CCC(=O)O,-30.1%
12,Cn1c(SC2=CS(=O)(=O)c3ccccc32)nc2ccccc21,-9.44%
13,COc1ccc(C(=O)NC(=O)Nc2cc(C)ccn2)cc1,-15.4%
14,Cc1cnn(C(=S)NCCc2ccccc2)c1,-4.11%
15,Cc1cc(NCCCn2ccnc2)n2ncc(-c3ccccc3)c2n1,-21.5%
16,CC(=O)c1ccc(N/C=C/C(=O)c2ccc(Br)cc2)cc1,-19.5%
17,COc1ccc(C(=O)N/N=C/c2cc(Br)ccc2O)cc1OC,-25.9%
18,CCOc1cc(/C=C(/C#N)c2ccc(Cl)cc2)cc(Cl)c1OCC(=O)O,8.64%
19,O=[N+]([O-])c1ccc(N/N=C/C=C/c2ccco2)cc1,-14.3%
20,CCC(=O)N1CCN(c2ccc(NC(=O)c3ccc([N+](=O)[O-])o3)cc2)CC1,-41.1%
21,CS(=O)(=O)N1CCN(c2ccc(NC(=O)c3ccc([N+](=O)[O-])o3)cc2)CC1,-16%
22,O=C(Nc1ccc(N2CCN(C(=O)c3ccc(Cl)cc3)CC2)cc1)c1ccc([N+](=O)[O-])o1,-47.7%
23,Cc1ccccc1C(=O)N1CCN(c2ccc(NC(=O)c3ccc([N+](=O)[O-])o3)cc2)CC1,-48.9%
24,CC(C)(C)c1ccc(C(=O)Nc2ccc(CC(=O)O)cc2)o1,-1.2%

row,Structure (SMILES),"activity change, negative = viability loss"
1,Cn1c(COc2ccccc2Br)nc2ccccc21,-8.98%
2,C[C@H]1CCC[C@]2(C)C[C@H]3OC(=O)C(CN4CCCCCC4)[C@H]3C=C12 (stereo partly drawn),16.4%
3,COc1ccc(NC(=O)c2cc3ccccc3[nH]2)cc1,-5.22%
4,O=C(NCc1ccco1)c1ccc(COCC(F)(F)F)cc1,-0.128%
5,COc1cc2nc(SCC(=O)NCc3ccco3)n(Cc3ccc(Cl)cc3)c(=O)c2cc1OC,-35.5%
6,CCN(C(=O)c1ccco1)c1nc(-c2ccc(OC)cc2)cs1,-4.72%
7,CCOCCCNC(=O)/C(C#N)=C/c1ccc([N+](=O)[O-])o1,-18%
8,CC1CC(C)CN(C(=O)/C=C/c2ccc([N+](=O)[O-])s2)C1 (stereo not drawn),3.99%
9,COc1ccc(C(=O)CCNc2ccc(F)cc2)cc1,1.01%
10,CCNC(=O)CC1C(=O)N(c2ccc(F)cc2)C(=O)N1CCc1ccc(OC)cc1 (stereo not drawn),0.632%
11,COc1ccc(C(=O)C(CN2CCCC2)c2ccccc2)cc1 (stereo not drawn),2.03%
12,COc1ccc(C(=O)C(CN2CCOCC2)c2ccccc2)cc1 (stereo not drawn),9.71%
13,CC(C)(C)c1ccc(-c2cc(N)n[nH]2)cc1,-6.71%
14,O=C(Nc1ccc(Cl)cc1)C1C2CCCCC21 (stereo not drawn),8.5%
15,CCOC(=O)N1C(=O)[C@@](CC)(c2ccccc2)N1C(=O)OCC,-21.1%
16,O=S1(=O)CCC(NC(=S)SCc2ccccc2Br)C1 (stereo not drawn),-11%
17,O=C(CSCC(=O)Nc1ccccc1)N/N=C/c1c(O)ccc2ccccc12,-22%
18,CCOC(=O)c1cn2nc(Oc3ccccc3)ccc2n1,12.7%
19,COc1ccc(/C=C2\SC(=S)N(CCCC(=O)NNC(=O)c3ccccc3O)C2=O)cc1,-8.32%
20,CN(C)CCNc1ccc2nnn3c4ccc(O)cc4c(=O)c1c23,-14.2%
21,O=C(Nc1ccccc1Cl)Nc1cccc2cccnc12,-17.8%
22,COc1ccc2oc(=N)c(C(=O)Nc3ccccc3Cl)cc2c1,-7.1%
23,Cc1cc(C(=O)Nc2cccc(C(=O)O)c2)oc1C,-14.7%
24,CCSc1nc2c(cnn2-c2ccccc2)c(=O)n1N,-4.29%

row,Structure (SMILES),"activity change, negative = viability loss"
1,O=C(O)c1cccc(N/N=C/c2ccc(OC(F)(F)F)cc2)c1,7.51%
2,COc1cc(C2C(C#N)=C(N)Oc3cc4c(cc32)OCO4)cc(OC)c1OC (stereo not drawn),-5.66%
3,Clc1ccc(-c2c[n+](Cc3cccc(Cl)c3)c3n2CCC3)cc1,-16.3%
4,O=C(C[n+]1cc(-c2ccc(F)cc2)n2c1CCC2)c1cccs1,-4.93%
5,Nc1ccc(-c2nc3c(Cl)cc(N)cc3[nH]2)cc1,10.1%
6,C=CCSC(=S)NC1CCS(=O)(=O)C1 (stereo not drawn),-9.89%
7,C/C(=N\NC(=O)C(C)Oc1ccc([N+](=O)[O-])cc1)c1ccccn1 (stereo not drawn),-47.3%
8,O=C(/C=C/c1ccc([N+](=O)[O-])s1)N1CCCC1,0.261%
9,COc1ccc(C(=O)Nc2ccc3ccccc3c2)cc1OC,-3.71%
10,COc1ccc(NC(=O)c2cc(F)cc(F)c2)cc1Cl,-20.6%
11,COc1ccc(NC(=O)c2scc(S(=O)(=O)C(C)C)c2N)cc1,-2.23%
12,O=C(/C=C/c1ccccc1)Nc1cccc(C(=O)O)c1,-6.13%
13,O=C(Nc1ccccc1F)c1ccc2c(c1)OCO2,-18.2%
14,Cc1cccc(OCC(=O)Nc2cccc(O)c2)c1,-1.33%
15,CC1(C)Cc2c(sc(NC(=O)Nc3ccccc3)c2C(N)=O)CO1,-7.49%
16,COc1cccc(/C=N/Nc2nc3ccccc3[nH]2)c1OC,7.71%
17,O=C(Nc1ccc(-c2cn3c(n2)SCC3)cc1)c1ccco1,-9.55%
18,NNC(=O)c1cc2ccccc2cc1O,-1.68%
19,CN(CC(=O)N1CCCCCC1)S(=O)(=O)c1ccccc1,-5.54%
20,COC(=O)C1=C(CN2CCCc3ccccc32)NC(=O)NC1c1ccc(F)cc1 (stereo not drawn),1.63%
21,O=Cc1ccc(N2Cc3ccccc3C2)cc1,-7.44%
22,Cc1ccc(C(=O)c2coc3ccc(O)c(Cl)c23)cc1,12.7%
23,COCc1cc(C)nc2sc(C(=O)Nc3cccc(OC)c3)c(N)c12,-11.7%
24,COc1ccc(CNC(=O)CN2C(=O)C3C4C=CC(C4)C3C2=O)cc1 (stereo not drawn),0.978%

row,Structure (SMILES),"activity change, negative = viability loss"
1,CN(C)CC1CC/C(=C\c2ccc(O)cc2)C1=O (stereo not drawn),-22.2%
2,Cc1cc(NC(=O)c2ccc(Cl)cc2Cl)no1,14.1%
3,N/C(=N\OC(=O)c1ccncc1)c1cccc([N+](=O)[O-])c1,-2.01%
4,O=[N+]([O-])/C=C\c1ccc(N2CCOCC2)cc1,-35.8%
5,COc1cccc2sc(N3CCN(C(=O)c4ccc([N+](=O)[O-])o4)CC3)nc12,-18.1%
6,Oc1c(Cl)cc(Cl)cc1/C=N/Nc1ncc(Br)cn1,-3.51%
7,O=C(Cc1cccs1)NCc1ccc(Cl)cc1Cl,-5.37%
8,c1ccc(OCc2nc3ccccc3[nH]2)cc1,-20.8%
9,CC(=O)c1c(C)[nH]c(C(=O)Nc2ccc(C)c(C)c2)c1C,-11.8%
10,BrC(=C\c1ccccc1)/C=N/n1cnnc1,-22.9%
11,CN(C(=O)/C=C/c1ccc([N+](=O)[O-])s1)c1ccccc1,-16.1%
12,Nc1nc2ccccc2n1/N=C/c1ccc(-c2ccccc2)o1,12.6%
13,Cc1cc2ncn(/N=C/c3ccc([N+](=O)[O-])o3)c2cc1C,-20.7%
14,O=[N+]([O-])c1ccc(/C=N/n2c(CO)nc3ccccc32)s1,-1.15%
15,Cc1ccc(C)c(-n2c3nc(=O)[nH]c(=O)c-3cc3cc([N+](=O)[O-])ccc32)c1,-45.3%
16,O=C(Nc1ccc(F)c(Cl)c1)c1ccc2c(c1)OCO2,-8.59%
17,COc1ccccc1N1CCN(/N=C\c2ccccc2)CC1,10.1%
18,CC(C)(C)N=Cc1cc(-c2ccccc2)sc1O,-6.91%
19,N#Cc1ccc(-c2cccnc2)nc1SCC(=O)c1ccccc1,-10.9%
20,COc1ccc(C(=O)Nc2nc3ccc(OC)cc3s2)cc1,-8.59%
21,CC(=C/c1ccco1)/C=N/N1CCN(c2ccccc2)CC1,-29.7%
22,CCCN(CC(=O)Nc1ccccc1C)C(=O)CCl,0.668%
23,Cc1nc(-c2ccccn2)sc1C(=O)Nc1ccc(F)cc1F,-13.2%
24,CC(=O)Nc1cccc2c1Cc1ccccc1-2,7.43%

row,Structure (SMILES),"activity change, negative = viability loss"
1,COc1ccc(N/C=C\C(=O)c2ccc3ccccc3c2)cc1,5.37%
2,Cc1c(NC(=O)c2ccc([N+](=O)[O-])o2)cccc1-c1nc2ncccc2o1,-46.9%
3,CCN(CC)S(=O)(=O)c1cccc(C(=O)N/N=C(\C)c2ccc(O)cc2O)c1,-6.57%
4,CCCCCCN1C=CC(=C2C(=O)c3ccccc3C2=O)C=C1,-33.1%
5,CC(C)CC(=O)NC(c1cccs1)c1ccc2cccnc2c1O (stereo not drawn),-34.1%
6,O=C(/C=C/c1ccccc1Cl)NC1CCCCC1,5.66%
7,COc1ccc(/C=C/C(=O)NC(=S)N2CCN(c3ccccc3OC)CC2)cc1,-5.38%
8,COCCN(C(=O)CCl)C(C(=O)NC1CCCCC1)c1ccccc1C (stereo not drawn),-12.2%
9,COCCn1c(C)cc(C(=O)CSc2nnc(C)s2)c1C,-11.4%
10,c1ccc(CSc2nnc(-c3ccco3)n2Cc2ccco2)cc1,-8.61%
11,N#Cc1c(NC(=O)CSc2ncn[nH]2)sc2c1CCCC2,5.56%
12,COc1ccc(-c2cc(-c3ccc(OC)c(OC)c3)n[nH]2)c(O)c1,-23.7%
13,CCCC1=Nc2cc(C(=O)NCCN3CCCC3)ccc2Sc2ccccc21,-42.8%
14,N#CC(C#N)=C1C=CC=CN1/C(=C\c1ccco1)C(=O)c1ccc(Cl)cc1,-21.5%
15,O=C(Nc1ccc2c(c1)OCCO2)c1coc2ccccc2c1=O,2.93%
16,O=C(NCc1ccccc1)NC1(C(=O)Nc2ccc3c(c2)OCCO3)CCCCC1,6.86%
17,COc1ccc(N(CC(=O)NCC2CCCO2)S(=O)(=O)c2ccccc2)cc1OC (stereo not drawn),5.1%
18,COc1ccc(/C=N/NC(=O)Cc2cccs2)cc1,-10.2%
19,CCOC(=O)/C=c1\s/c(=C\c2ccc3cc(OC)ccc3c2)c(=O)n1CC(=O)NCC1CCCO1 (stereo not drawn),-29.1%
20,CC(C)(C)C(=O)Cn1ncc(Br)c(Br)c1=O,0.059%
21,Cc1ccc2c(C(=O)CCl)c(C)[nH]c2c1,-25.4%
22,Cn1cc(C(=O)CCl)c2ccccc21,-42.3%
